Results on 39 molecules are retold here after PubChem BioAssay (NCATS).

Molecules are shown by their SMILES. Several values for one entry are separate records, joined by “and”; a condition that tells them apart may be missing. Equal entries are not always repeated. Results filed as inconclusive are left out. Where a call stands in place of a potency, no number is given. Activity calls are given as the source filed them. Calls follow the shape of the dose curve; as a rule, active = well fitted cell-killing curve with a large enough effect; inconclusive = small, poorly fitted or top-dose-only effect; inactive = no such curve, though single readings can be large or run the other way.
Potency is read from the fitted curve at half-maximal effect.

This assay can be described thus: qHTS of pediatric cancer cell lines to identify multiple opportunities for drug repurposing: Primary screen for SJ-GBM2 cells (AID 1347091). To be noted: SJ-GBM2 viability, CellTiter-Glo luminescence, 48 h; series mostly up to 46 µM. The procedure, abridged:
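Viability measured as metabolically active cells via CellTiter-Glo luminescence following 48 hours of compound exposure, 11-point dilutions in confirmatory testing. 500-1,000 cells/well plated 5 hours before dosing; controls were DMSO and 2.3 µM bortezomib.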
`CCCOc1ccc2nc(NC(=O)OC)[nH]c2c1`: the Potency was 0.001 µM (active).
On to `CCc1nc(N)nc(N)c1-c1ccc(Cl)cc1`, for which the Potency was 2.66 µM (active) and 4.18 µM (active).
With `Cc1ncc([N+](=O)[O-])n1CC(C)O` (centres undefined), the Potency result was “inactive”.
As to `O=c1oc2cc(O)ccc2s1`, the Potency result is “inactive”.
As to `CCOC(=O)C1=C[C@@H](OC(CC)CC)[C@H](NC(C)=O)[C@@H](N)C1`, the Potency result was “inactive”.
Take `CN(C)C(=O)[C@H](O)[C@H](Cc1ccccc1)NC(=O)c1cc2cc(Cl)ccc2[nH]1`: the Potency was 4.69 µM (active).
Regarding `Cc1cccc(-c2[nH]ncc2-c2ccc3ncccc3n2)n1`, the Potency result is “inactive”.
For the molecule `Cc1nccn1CC1CCc2c(c3ccccc3n2C)C1=O` (centres undefined), the Potency result was “inactive”.
In the case of `Cc1cc(O)c2c(c1)C(=O)c1cc(O)cc(O)c1C2=O`, the Potency entry was “inactive”.
`N=C(N=C(N)N)N1CCOCC1`: the Potency result is “inactive”.
In the case of `Nc1nc(N)c(N=O)c(OCC2CCCCC2)n1` it was 9.35 µM (active); in that of `CCC(C)(Oc1ccc(C2(c3ccc(OC(C)(CC)C(=O)O)cc3)CCCCC2)cc1)C(=O)O` (centres undefined), “inactive”.
As for `Cc1nc(-c2ccc(OCC(C)C)c(C#N)c2)sc1C(=O)O`, the Potency entry is “inactive”.
Take `Cn1c(NCCN(CCO)CCCc2ccc([N+](=O)[O-])cc2)cc(=O)n(C)c1=O`: the Potency entry was “inactive”.
For `C=C(c1ccc(C(=O)O)cc1)c1cc2c(cc1C)C(C)(C)CCC2(C)C`, the Potency was 26.6 µM (active).
Consider `Cc1c(OCC(F)(F)F)ccnc1CS(=O)c1nc2ccccc2[nH]1` (centres undefined), for which the Potency result is “inactive”.
Turning to `S=c1nc[nH]c2nc[nH]c12`, the Potency is 1.19 µM (active) and 3.32 µM (active).
With `CN(C)[C@@H](CCOc1cccc2ccccc12)c1ccccc1`, the Potency result was “inactive”.
With `O=C1c2c(O)cc(O)cc2OC(c2ccc(O)c(O)c2)C1O` (centres undefined), the Potency entry is “inactive”.
With `Cc1ccc(Nc2nccc(N(C)c3ccc4c(C)n(C)nc4c3)n2)cc1S(N)(=O)=O`, the Potency was 14.8 µM (active).
For `C[C@H](Cn1cnc2c(N)ncnc21)OCP(=O)(O)O`, the Potency result is “inactive”.
As for `O=C(NC(Cc1cc(=O)[nH]c2ccccc12)C(=O)O)c1ccc(Cl)cc1` (centres undefined), the Potency result is “inactive”.
The same measure for `COC1=C(OC)C(=O)C(CCCCCCCCCCO)=C(C)C1=O`: “inactive”.
Consider `Cc1cccc(C#Cc2ccccc2)n1`, for which the Potency result is “inactive”.
In the case of `O=Nc1c(-c2c(O)[nH]c3cc(Br)ccc23)[nH]c2ccccc12` it was 5.9 µM (active).
On to `COc1cc2c(N3CCN(C(=O)Nc4ccc(OC(C)C)cc4)CC3)ncnc2cc1OCCCN1CCCCC1`, for which the Potency result is “inactive”.
Turning to `CCOC(=O)C(C)Oc1cccc2c(=O)n(CC(=O)Nc3ccc4c(c3)OCCO4)ccc12` (centres undefined), the Potency entry was “inactive”.
Turning to `CC[C@]1(O)C[C@H]2CN(CCc3c([nH]c4ccccc34)[C@@](C(=O)OC)(c3cc4c(cc3OC)N(C=O)[C@H]3[C@@](O)(C(=O)OC)[C@H](OC(C)=O)[C@]5(CC)C=CCN6CC[C@]43[C@@H]65)C2)C1`, the Potency was 1 nM (active) and 84.1 nM (active).
In the case of `CNC[C@H](O)c1ccc(O)c(O)c1` it was “inactive”; in that of `O=C(CS(=O)Cc1ccco1)NCC=CCOc1cc(CN2CCCCC2)ccn1` (centres undefined), “inactive”.
Take `O=c1ccc2ccc(O)c(O)c2o1`: the Potency result is “inactive”.
In the case of `O=C(O)c1cccc(-c2noc(-c3ccccc3F)n2)c1`, the Potency result was “inactive”.
Regarding `Cc1cccc(CN2CCN(C(c3ccccc3)c3ccc(Cl)cc3)CC2)c1` (centres undefined), the Potency result was “inactive”.
Take `O=C(O)CCNC(=O)c1ccc(N=Nc2ccc(O)c(C(=O)O)c2)cc1`: the Potency entry was “inactive”.
As for `COc1cc2c(cc1OC)C1CC(=O)C(CC(C)C)CN1CC2` (centres undefined), the Potency result is “inactive”.
In the case of `Nc1nc(Cl)nc2c1ncn2[C@H]1C[C@H](O)[C@@H](CO)O1`, the Potency is 7.43 µM (active).
The same measure for `COc1c(O)cc2c(c1O)[C@@H]1O[C@H](CO)[C@@H](O)[C@H](O)[C@H]1OC2=O`: “inactive”.
The same measure for `c1ccc2[nH]c(-c3cscn3)nc2c1`: “inactive”.
For `O=C(NCCO[N+](=O)[O-])c1cccnc1`, the Potency entry is “inactive”.
